Tests used:
[1] = biological target: Death-associated protein kinase 1 (Homo sapiens) (UniProt P53355); conditions: at 1 µM;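 also: each value is a mean inhibition figure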
[2] = biological target: T1, Serine/threonine-protein kinase DCLK2 (Homo sapiens) (UniProt Q8N568); conditions: at 0.1 µM
T1 sequence (whole entry): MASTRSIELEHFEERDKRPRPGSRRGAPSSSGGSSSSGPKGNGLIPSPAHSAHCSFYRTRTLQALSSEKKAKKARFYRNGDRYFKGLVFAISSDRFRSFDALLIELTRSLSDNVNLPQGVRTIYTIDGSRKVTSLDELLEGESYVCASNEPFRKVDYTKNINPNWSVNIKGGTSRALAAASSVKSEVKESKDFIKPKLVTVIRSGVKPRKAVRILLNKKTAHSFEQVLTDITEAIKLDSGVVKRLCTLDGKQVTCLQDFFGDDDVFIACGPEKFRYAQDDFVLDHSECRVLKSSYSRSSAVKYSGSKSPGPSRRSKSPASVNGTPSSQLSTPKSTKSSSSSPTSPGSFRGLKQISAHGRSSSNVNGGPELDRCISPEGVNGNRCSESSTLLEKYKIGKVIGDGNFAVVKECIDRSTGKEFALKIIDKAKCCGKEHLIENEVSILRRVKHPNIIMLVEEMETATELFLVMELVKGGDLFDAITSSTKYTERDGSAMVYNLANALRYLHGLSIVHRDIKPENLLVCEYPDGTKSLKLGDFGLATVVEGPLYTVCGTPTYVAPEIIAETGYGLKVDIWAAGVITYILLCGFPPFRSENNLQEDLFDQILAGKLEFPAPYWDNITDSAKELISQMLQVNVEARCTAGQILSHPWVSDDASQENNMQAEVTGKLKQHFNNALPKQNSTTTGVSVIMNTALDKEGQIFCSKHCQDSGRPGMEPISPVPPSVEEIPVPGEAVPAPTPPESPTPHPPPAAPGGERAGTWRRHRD

[3] = biological target: T1, Serine/threonine-protein kinase DCLK2 (Homo sapiens); conditions: at 1 µM
[4] = biological target: MAP kinase-activated protein kinase 2 (Homo sapiens) (UniProt P49137); conditions: at 0.1 µM
MAP kinase-activated protein kinase 2 (Homo sapiens), sequence (P49137 whole entry, looked up): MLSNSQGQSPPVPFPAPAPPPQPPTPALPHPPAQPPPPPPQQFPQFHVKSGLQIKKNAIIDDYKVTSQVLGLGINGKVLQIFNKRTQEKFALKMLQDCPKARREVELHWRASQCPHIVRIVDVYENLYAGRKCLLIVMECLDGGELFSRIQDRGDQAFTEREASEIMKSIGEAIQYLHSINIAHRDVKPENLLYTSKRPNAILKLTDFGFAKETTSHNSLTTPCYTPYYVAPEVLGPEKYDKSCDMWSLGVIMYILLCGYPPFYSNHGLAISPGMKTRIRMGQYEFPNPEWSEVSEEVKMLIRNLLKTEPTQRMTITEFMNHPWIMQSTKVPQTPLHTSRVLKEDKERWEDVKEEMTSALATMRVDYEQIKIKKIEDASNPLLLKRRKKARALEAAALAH

[5] = biological target: MAP kinase-activated protein kinase 2 (Homo sapiens) (UniProt P49137); conditions: at 1 µM
[6] = biological target: MAP kinase-activated protein kinase 3 (Homo sapiens) (UniProt Q16644); conditions: at 0.1 µM
MAP kinase-activated protein kinase 3 (Homo sapiens), sequence (Q16644 whole entry, looked up): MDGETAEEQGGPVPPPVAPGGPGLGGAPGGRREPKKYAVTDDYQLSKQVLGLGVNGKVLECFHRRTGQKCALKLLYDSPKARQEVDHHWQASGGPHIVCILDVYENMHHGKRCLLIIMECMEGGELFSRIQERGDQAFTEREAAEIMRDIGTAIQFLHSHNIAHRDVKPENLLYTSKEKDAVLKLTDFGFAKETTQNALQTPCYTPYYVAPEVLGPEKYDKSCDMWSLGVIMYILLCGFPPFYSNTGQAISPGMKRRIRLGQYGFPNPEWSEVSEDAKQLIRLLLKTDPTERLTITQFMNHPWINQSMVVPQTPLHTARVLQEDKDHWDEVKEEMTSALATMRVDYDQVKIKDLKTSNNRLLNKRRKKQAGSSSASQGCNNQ

[7] = biological target: MAP kinase-activated protein kinase 3 (Homo sapiens) (UniProt Q16644); conditions: at 1 µM
[8] = biological target: Serine/threonine-protein kinase MARK1 (Homo sapiens) (UniProt Q9P0L2); conditions: at 0.1 µM
Serine/threonine-protein kinase MARK1 (Homo sapiens), sequence (Q9P0L2 whole entry, looked up): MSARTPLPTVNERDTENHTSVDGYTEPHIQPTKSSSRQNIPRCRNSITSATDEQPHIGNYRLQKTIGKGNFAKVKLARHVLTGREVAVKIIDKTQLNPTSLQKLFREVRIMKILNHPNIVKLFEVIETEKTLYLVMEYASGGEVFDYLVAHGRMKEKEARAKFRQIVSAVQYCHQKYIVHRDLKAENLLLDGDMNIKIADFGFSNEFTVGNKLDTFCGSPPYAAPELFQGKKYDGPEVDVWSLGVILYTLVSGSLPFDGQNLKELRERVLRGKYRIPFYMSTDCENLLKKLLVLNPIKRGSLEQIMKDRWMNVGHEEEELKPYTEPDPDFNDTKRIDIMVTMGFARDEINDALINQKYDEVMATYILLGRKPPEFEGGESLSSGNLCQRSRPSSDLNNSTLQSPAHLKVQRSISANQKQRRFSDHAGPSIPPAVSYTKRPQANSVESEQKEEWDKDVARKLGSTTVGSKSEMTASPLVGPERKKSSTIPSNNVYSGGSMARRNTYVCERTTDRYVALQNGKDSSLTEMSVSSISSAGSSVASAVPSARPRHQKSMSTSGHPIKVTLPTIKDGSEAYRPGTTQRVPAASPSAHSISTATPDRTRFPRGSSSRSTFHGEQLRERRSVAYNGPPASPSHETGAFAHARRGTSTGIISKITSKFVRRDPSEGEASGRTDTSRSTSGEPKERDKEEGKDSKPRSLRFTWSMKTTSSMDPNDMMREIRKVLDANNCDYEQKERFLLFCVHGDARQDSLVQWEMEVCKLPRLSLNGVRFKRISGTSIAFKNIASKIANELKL

[9] = biological target: Serine/threonine-protein kinase MARK1 (Homo sapiens) (UniProt Q9P0L2); conditions: at 1 µM
[10] = biological target: MAP/microtubule affinity-regulating kinase 3 (Homo sapiens) (UniProt P27448); conditions: at 0.1 µM
MAP/microtubule affinity-regulating kinase 3 (Homo sapiens), sequence (P27448 whole entry, looked up): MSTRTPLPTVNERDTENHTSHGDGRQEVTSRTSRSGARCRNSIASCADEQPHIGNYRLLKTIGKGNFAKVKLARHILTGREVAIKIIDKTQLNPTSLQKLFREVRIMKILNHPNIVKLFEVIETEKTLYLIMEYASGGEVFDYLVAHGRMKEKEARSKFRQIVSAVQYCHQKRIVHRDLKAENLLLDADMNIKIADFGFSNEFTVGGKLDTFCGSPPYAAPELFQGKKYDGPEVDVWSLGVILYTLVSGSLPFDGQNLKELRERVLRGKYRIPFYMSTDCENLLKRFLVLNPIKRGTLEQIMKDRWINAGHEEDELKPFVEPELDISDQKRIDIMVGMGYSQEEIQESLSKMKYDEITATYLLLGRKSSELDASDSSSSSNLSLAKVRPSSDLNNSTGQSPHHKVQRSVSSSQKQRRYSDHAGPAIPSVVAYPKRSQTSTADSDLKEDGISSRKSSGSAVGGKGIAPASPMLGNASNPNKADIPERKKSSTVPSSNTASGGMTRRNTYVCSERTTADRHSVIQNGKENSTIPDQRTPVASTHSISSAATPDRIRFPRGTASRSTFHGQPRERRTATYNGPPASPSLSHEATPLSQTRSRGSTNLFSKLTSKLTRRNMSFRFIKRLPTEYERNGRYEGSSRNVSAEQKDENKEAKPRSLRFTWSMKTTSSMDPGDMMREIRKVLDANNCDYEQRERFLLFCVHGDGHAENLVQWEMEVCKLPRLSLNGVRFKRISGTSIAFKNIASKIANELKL

[11] = biological target: MAP/microtubule affinity-regulating kinase 3 (Homo sapiens) (UniProt P27448); conditions: at 1 µM
[12] = biological target: T2, MAP/microtubule affinity-regulating kinase 4 (Homo sapiens) (UniProt Q96L34); conditions: at 0.1 µM
T2 sequence (whole entry): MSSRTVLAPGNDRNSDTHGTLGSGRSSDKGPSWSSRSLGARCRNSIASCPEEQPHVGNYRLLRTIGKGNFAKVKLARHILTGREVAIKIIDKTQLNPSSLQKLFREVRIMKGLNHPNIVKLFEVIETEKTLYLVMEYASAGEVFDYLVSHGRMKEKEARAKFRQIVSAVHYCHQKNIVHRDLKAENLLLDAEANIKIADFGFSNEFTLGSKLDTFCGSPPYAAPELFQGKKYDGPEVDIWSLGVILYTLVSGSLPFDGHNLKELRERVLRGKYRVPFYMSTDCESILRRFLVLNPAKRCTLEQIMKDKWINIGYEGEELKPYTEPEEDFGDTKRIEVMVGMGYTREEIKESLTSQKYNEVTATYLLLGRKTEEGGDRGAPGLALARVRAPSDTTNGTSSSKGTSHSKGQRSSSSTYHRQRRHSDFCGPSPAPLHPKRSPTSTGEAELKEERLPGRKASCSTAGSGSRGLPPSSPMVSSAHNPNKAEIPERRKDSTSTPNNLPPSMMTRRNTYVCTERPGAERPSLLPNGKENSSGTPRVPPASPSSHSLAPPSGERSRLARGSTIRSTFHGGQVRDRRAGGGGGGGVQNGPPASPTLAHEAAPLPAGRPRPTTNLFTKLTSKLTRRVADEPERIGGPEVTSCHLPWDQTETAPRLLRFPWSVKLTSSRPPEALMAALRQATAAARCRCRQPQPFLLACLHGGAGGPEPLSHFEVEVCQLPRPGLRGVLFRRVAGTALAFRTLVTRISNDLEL

[13] = biological target: T2, MAP/microtubule affinity-regulating kinase 4 (Homo sapiens); conditions: at 1 µM
[14] = biological target: Maternal embryonic leucine zipper kinase (Homo sapiens) (UniProt Q14680); conditions: at 0.1 µM
Maternal embryonic leucine zipper kinase (Homo sapiens), sequence (Q14680 whole entry, looked up): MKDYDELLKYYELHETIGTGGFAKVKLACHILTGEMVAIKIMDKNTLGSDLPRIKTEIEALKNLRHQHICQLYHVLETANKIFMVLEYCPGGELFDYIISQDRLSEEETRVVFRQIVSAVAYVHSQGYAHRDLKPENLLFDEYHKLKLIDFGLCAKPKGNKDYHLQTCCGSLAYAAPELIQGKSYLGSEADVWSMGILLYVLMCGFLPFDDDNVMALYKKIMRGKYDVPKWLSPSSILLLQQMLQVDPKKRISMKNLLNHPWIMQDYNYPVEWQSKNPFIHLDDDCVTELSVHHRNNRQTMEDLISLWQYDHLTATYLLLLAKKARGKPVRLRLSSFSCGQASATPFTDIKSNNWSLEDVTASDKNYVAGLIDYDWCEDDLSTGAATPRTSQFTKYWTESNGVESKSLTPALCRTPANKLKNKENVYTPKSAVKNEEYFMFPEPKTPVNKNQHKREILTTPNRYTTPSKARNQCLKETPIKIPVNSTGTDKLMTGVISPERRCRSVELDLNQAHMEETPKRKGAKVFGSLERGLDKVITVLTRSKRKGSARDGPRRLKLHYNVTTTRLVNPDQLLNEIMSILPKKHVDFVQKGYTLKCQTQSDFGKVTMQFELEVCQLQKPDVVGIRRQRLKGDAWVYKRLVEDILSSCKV

[15] = biological target: Maternal embryonic leucine zipper kinase (Homo sapiens) (UniProt Q14680); conditions: at 1 µM
[16] = biological target: MAP kinase-interacting serine/threonine-protein kinase 1 (Homo sapiens) (UniProt Q9BUB5); conditions: at 0.1 µM
MAP kinase-interacting serine/threonine-protein kinase 1 (Homo sapiens), sequence (Q9BUB5 whole entry, looked up): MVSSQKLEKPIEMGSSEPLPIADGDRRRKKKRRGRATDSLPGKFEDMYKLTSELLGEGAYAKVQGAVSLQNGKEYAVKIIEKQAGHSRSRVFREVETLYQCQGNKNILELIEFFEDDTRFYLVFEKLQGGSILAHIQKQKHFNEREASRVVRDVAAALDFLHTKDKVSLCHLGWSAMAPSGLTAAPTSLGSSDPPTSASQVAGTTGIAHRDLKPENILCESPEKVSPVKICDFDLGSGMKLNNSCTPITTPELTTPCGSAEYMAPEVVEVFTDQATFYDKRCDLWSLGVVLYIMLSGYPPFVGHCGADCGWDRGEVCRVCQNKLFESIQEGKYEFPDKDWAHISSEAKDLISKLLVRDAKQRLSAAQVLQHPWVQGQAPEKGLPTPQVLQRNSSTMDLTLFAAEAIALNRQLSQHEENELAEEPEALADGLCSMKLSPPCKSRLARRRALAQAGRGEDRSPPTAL

[17] = biological target: MAP kinase-interacting serine/threonine-protein kinase 1 (Homo sapiens) (UniProt Q9BUB5); conditions: at 1 µM
[18] = biological target: MAP kinase-interacting serine/threonine-protein kinase 2 (Homo sapiens) (UniProt Q9HBH9); conditions: at 0.1 µM
MAP kinase-interacting serine/threonine-protein kinase 2 (Homo sapiens), sequence (Q9HBH9 whole entry, looked up): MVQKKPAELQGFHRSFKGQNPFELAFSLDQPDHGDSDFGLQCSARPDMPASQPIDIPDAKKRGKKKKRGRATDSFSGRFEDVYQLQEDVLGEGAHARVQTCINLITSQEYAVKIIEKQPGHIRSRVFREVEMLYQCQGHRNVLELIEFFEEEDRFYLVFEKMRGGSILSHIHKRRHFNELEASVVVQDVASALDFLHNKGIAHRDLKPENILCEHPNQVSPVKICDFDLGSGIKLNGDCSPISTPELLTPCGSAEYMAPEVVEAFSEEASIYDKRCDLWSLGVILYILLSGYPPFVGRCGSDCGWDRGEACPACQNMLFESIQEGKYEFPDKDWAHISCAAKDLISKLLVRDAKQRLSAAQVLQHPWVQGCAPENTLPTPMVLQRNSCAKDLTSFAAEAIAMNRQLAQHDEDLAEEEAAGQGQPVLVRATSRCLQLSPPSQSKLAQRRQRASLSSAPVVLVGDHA

[19] = biological target: MAP kinase-interacting serine/threonine-protein kinase 2 (Homo sapiens) (UniProt Q9HBH9); conditions: at 1 µM
[20] = biological target: Serine/threonine-protein kinase MARK2 (Homo sapiens) (UniProt Q7KZI7); conditions: at 0.1 µM;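 also: mean percent inhibition of PAR-1Balpha kinase activity, reported from the GSK PKIS screen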
Serine/threonine-protein kinase MARK2 (Homo sapiens), sequence (Q7KZI7 whole entry): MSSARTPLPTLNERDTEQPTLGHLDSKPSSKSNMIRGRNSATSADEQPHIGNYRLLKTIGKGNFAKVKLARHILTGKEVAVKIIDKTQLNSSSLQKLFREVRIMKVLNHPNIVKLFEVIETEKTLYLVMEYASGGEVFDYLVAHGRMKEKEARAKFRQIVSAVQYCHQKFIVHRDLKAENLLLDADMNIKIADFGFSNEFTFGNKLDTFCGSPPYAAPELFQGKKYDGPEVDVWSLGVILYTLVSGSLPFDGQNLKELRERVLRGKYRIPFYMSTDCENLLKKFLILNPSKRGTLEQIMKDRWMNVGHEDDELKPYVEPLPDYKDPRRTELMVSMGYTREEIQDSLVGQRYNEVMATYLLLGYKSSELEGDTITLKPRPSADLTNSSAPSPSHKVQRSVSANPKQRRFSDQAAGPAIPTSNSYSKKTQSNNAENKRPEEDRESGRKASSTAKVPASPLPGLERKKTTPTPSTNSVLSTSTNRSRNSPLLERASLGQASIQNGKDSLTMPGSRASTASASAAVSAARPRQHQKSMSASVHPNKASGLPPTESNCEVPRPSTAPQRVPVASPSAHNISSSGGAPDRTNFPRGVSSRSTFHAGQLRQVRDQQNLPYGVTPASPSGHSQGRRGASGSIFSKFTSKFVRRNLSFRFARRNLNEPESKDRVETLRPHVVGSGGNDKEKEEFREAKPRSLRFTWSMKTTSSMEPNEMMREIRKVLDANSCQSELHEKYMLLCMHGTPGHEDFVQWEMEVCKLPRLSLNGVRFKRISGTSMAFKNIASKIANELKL

| Compound | inhibition [1] | inhibition [2] | inhibition [3] | inhibition [4] | inhibition [5] | inhibition [6] | inhibition [7] | inhibition [8] | inhibition [9] | inhibition [10] | inhibition [11] | inhibition [12] | inhibition [13] | inhibition [14] | inhibition [15] | inhibition [16] | inhibition [17] | inhibition [18] | inhibition [19] | inhibition [20] |
| --- | --- | --- | --- | --- | --- | --- | --- | --- | --- | --- | --- | --- | --- | --- | --- | --- | --- | --- | --- | --- |
| CCc1nn2ncccc2c1-c1ccnc(NC2CC2)n1 | 1.38% | -1.54% | 2.15% | 1.44% | 2.07% | 1.73% | 2.3% | 0.89% | 2.47% | 0.47% | 3.36% | 2.15% | 2.34% | 2.14% | 5.08% | 5.42% | 17.9% | 2.69% | 8.83% | 1.31% |
| CC(C)COC(=O)c1ccc2c(c1)/C(=C/Nc1ccc(S(N)(=O)=O)cc1)C(=O)N2 | 3.08% | -2.21% | 10.2% | -0.97% | -1.28% | -2.74% | -2.61% | 42.7% | 87.1% | 33.3% | 88.7% | 24.6% | 77.5% | 50.1% | 93.2% | -1.01% | 6.56% | 1.73% | 13.9% | 25.9% |
| Nc1nc(-c2cccc(Cl)c2)c(-c2ccc3ncccc3n2)s1 | 15.4% | 1.69% | 1.16% | 4.89% | 6.05% | 13.6% | 23.9% | 5.51% | 4.17% | 2.28% | 6.68% | 1.87% | -0.31% | 4.19% | 11.3% | 3.39% | 9.69% | 2.72% | 7.56% | 1.01% |
| CC1=C(C(=O)Nc2cc(Cl)c3[nH]ncc3c2)C(c2ccc(C(F)(F)F)cc2)CC(=O)N1 (stereo not given) | 10% | 3.55% | 2.36% | 4.51% | 4.3% | 9.27% | 9.12% | 3.77% | 6.87% | 3.36% | 9.91% | 1.64% | 3.1% | 5.47% | 7.81% | 2.74% | 7.79% | 2.19% | 5.02% | 1.6% |
| COC(=O)c1sc(-n2cnc3cc(OC)c(OC)cc32)cc1OCc1ccccc1C(F)(F)F | 1.94% | 2.16% | 0.62% | 1.81% | 1.73% | 4.86% | 5.46% | 2.71% | 6.82% | 2.38% | 3.04% | 2.41% | 4.85% | 4.31% | 12.6% | 3.55% | 3.3% | 0.22% | -0.04% | -1.89% |
| CN1CCC(n2cnc(-c3ccc(F)cc3)c2-c2ccnc(Nc3ccccc3)n2)CC1 | 2.54% | 0.09% | -4.09% | 1% | 0.41% | 34.8% | 36.9% | 1.99% | 4.86% | 3.17% | 2.89% | 0.39% | 0.51% | 1.63% | 3.22% | 1.8% | 11.4% | 1.79% | 4.18% | 0.89% |
| FC(F)(F)c1cccc(-c2nn3ncccc3c2-c2ccnc(Nc3ccc4c(c3)OCCO4)n2)c1 | 4.46% | 0.29% | -0.51% | 0.54% | 0.88% | 12.3% | 31.9% | 2.64% | 3.63% | 2.14% | 3.45% | 0.66% | 1.99% | 1.43% | 4.99% | 1.74% | 3.33% | 0.83% | 1.61% | -1.11% |
| c1ccc(COc2ccc(Nc3ncnc4ccc(-c5ccco5)cc34)cc2)cc1 | 0.73% | -0.98% | -0.08% | 2.44% | 0.12% | 1.07% | -0.28% | 0.18% | 1.8% | 0.1% | 3.2% | 0.96% | 1.77% | 0.14% | -3.64% | 1.35% | 5.5% | 2.49% | 8.27% | -1.72% |
| CCn1c(-c2nonc2N)nc2c(C#CC(C)(C)O)ncc(OC3CCNCC3)c21 | 5.68% | 0.06% | 3.29% | 1.3% | 3.78% | 3.98% | 4.41% | 20.8% | 74.1% | 21.2% | 77.7% | 14% | 62.1% | 21.2% | 76.4% | 1.74% | 2.25% | 2.54% | 2.87% | 19.3% |
| CCn1c(-c2nonc2N)nc2ccccc21 | 7.32% | -0.38% | -3.76% | 0.79% | 1.12% | 3.15% | 1.52% | 2.03% | 3.52% | 3.42% | 22.2% | 1.04% | 2.84% | 1.29% | 7.45% | 1.93% | 8.64% | 0.78% | 14.7% | -0.05% |
| Clc1ccc(-c2nn3ncccc3c2-c2ccnc(Nc3ccccc3)n2)cc1 | -0.24% | 1.9% | 6.65% | 0.42% | -0.09% | 22.4% | 32.1% | 1.31% | 0.37% | -2.23% | 8.43% | 0.1% | 1.26% | 2.47% | 1.1% | 0.8% | 3.07% | 0.53% | 1.38% | 0.74% |
| COc1cccc(-c2c[nH]c3c(N/N=C/c4ccncc4)ncnc23)c1 | 11.2% | 1.17% | 8.13% | 2.94% | 3.56% | 9.72% | 11.1% | 2.74% | 8.15% | 6.06% | 11.8% | 1.97% | 7.5% | 0.82% | 4.88% | 15.4% | 57.1% | 11.8% | 51.1% | 0.99% |
| NC(=O)c1sc(-n2cnc3ccc(C(F)(F)F)cc32)cc1OCc1ccccc1Br | -0.59% | 0.84% | -0.41% | 1.86% | 0.94% | 4.27% | 4.34% | 2.69% | 4.02% | 0.94% | 11.5% | 1.2% | 2.56% | 2.87% | 7.71% | 2.89% | 5.77% | 1.04% | 3.71% | -0.38% |
